Only some compounds are listed: those with a hit (about 6.8% of all), similar ones and a draw of the others.
PMK inhibit: S. pneumoniae PMK inhibitors, primary screen, biochemical, mevalonate pathway, pilot trial included; purified PMK, PK/LDH-coupled NADH absorbance 340 nm; inhibition, % at 10 µM; 65,000 tested, 0.49% active; AID 539, 2006;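 active means top-ranked compounds by inhibition in the single 10 µM screen, taking a fixed number of the strongest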
Fluor 339 460: intrinsic fluorescence of library compounds, ex339/em460 – biochemical, MLSMR library, data from DPM-DC assay, artefact control, profiling panel. compound autofluorescence, ex339/em460 nm, NADH buffer; active compounds read high; 1 = no-compound wells, NADH background. fluorescence fold increase at 10 µM. 65,000 tested, 5.5% active. AID 709, 2007;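 active means at 10 µM, mean starting fluorescence two-fold or more over control wells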;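 further: signal is the first read of a kinetic run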
NADH coupling: inhibitors of PK/LDH coupling enzymes, profiling panel, artefact control, biochemical, MLSMR library. coupled PK/LDH NADH assays, four targets. IC50, µM (top dose mostly 10 µM). 65,000 tested, 0.02% active;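 active means single-dose screening hits from any of four coupled enzyme assays that gave an IC50 when retested across doses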;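 further: the DPM-DC format reads NADH fluorescence rather than 340 nm absorbance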
Spn MK inh: S. pneumoniae MK inhibitors, primary screen, biochemical, PK/LDH-coupled NADH absorbance | mevalonate kinase [Streptococcus pneumoniae D39] | purified MK, PK/LDH-coupled NADH absorbance 340 nm | inhibition, % at 10 µM | 65,000 tested, 0.48% active | AID 555, 2006;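 active means ranked among the strongest by inhibition in the single 10 µM screen, a fixed top-ranked set picked for dose follow-up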
Spn DPM-DC inh: S. pneumoniae DPM-DC inhibitors, primary screen, biochemical, PK/LDH-coupled NADH fluorescence. diphosphomevalonate decarboxylase (Streptococcus pneumoniae D39). 65,000 tested, 0.49% active. calls only at 10 µM. purified DPM-DC;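 active means the 320 compounds with the highest percent inhibition in the single-dose primary screen, excluding strongly autofluorescent ones, cut at about 32% in these data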;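 further: kinetic rate of NADH fluorescence loss reporting ADP formed by the decarboxylase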
A340 absorber: compound light absorbance at 340 nm, profiling panel, artefact control, biochemical, MLSMR library, data from PS, PMK, MK assays; compound absorbance at 340 nm, fold over control; fold change at 10 µM; 65,000 tested, under 10 active;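 active means at 10 µM dose, initial 340 nm absorbance at least 2 fold that of control wells; inactive means change under 2 fold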;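 further: initial absorbance extrapolated from kinetic A340 decline of NADH oxidation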
Each line names hits and unclear results; the compound was inactive in the other large screens; [ ] = remark or other dose.

Cc1cccn2c(=O)c3cc(C(=O)N4CCC5(CC4)OCCO5)n(C)c3nc12	Fluor 339 460 5 (not shown: Spn DPM-DC inh)
CCCCC12CNCC(C)(CNC1)C2=O	none
COC(=O)c1c(C)[nH]c(C(=O)C(Cc2ccccc2)N(C)C)c1C (stereo not drawn)	none
COC(=O)C(C)Oc1cc(C)cc2oc(=O)c3c(c12)CCCC3 (stereo not drawn)	Fluor 339 460 3.7 (not shown: Spn DPM-DC inh)
Cc1oc(C(=O)Nc2ccc(O)cc2)cc1COc1ccccc1	none
Cc1cc(OCC(=O)NC2CCS(=O)(=O)C2)c2c3c(c(=O)oc2c1)CCC3 (stereo not drawn)	Fluor 339 460 2.2 (not shown: Spn DPM-DC inh)
O=C(CSc1ccccc1)N1CCC2(CC1)OCCO2	none
Cn1c(C(=O)O)c(CC(=O)N2CCN(Cc3ccccc3)CC2)c2ccccc21	none
CN(C)[C@@H]1C(=O)C(C(N)=O)=C(O)[C@@]2(O)C(=O)C3=C(O)c4c(O)cccc4[C@@](C)(O)[C@H]3[C@H](O)[C@@H]12	NADH coupling 125µM[fluoresces], Spn DPM-DC inh active[fluoresces]
N#CC1=C(N)Oc2c(c(=O)oc3ccccc23)C1c1ccc(OC(=O)N2CCOCC2)cc1 (stereo not drawn)	none
O=C(c1csc2c1CCCCC2)N1CCC2(CC1)OCCO2	none
COc1cc2[nH]c(=O)n(-c3ccccc3)c(=O)c2cc1OC	Fluor 339 460 2.1 (not shown: Spn DPM-DC inh)
Cc1nc2c(c(C)nn2-c2ccccc2)c(C)c1CCC(=O)N1CCC2(CC1)OCCO2	Fluor 339 460 3.6
Cc1cc(OCC(=O)OC(C)C)c2c3c(c(=O)oc2c1)CCCC3	none
CCCCn1c(N)c(C(=O)OCC2CCCO2)c2nc3ccccc3nc21 (stereo not drawn)	Fluor 339 460 3.9 (not shown: Spn DPM-DC inh)
CCOC(=O)C(O)(c1ccc(N(CC)S(=O)(=O)c2ccccc2)cc1)C(F)(F)F (stereo not drawn)	none
O=C1C2CCCN2C(c2cccs2)N1c1ccccn1 (stereo not drawn)	none
CC(C)OCCCNC(=O)c1c(N)n(CC2CCCO2)c2nc3ccccc3nc12 (stereo not drawn)	Fluor 339 460 3 (not shown: Spn DPM-DC inh)
CCOC(=O)c1cc(C)n(CCc2cnc[nH]2)c1C	none
O=C(CCN1C(=O)COc2ccccc21)N1CCC2(CC1)OCCO2	none
COC(=O)c1cc(COc2cc(C)cc3oc(=O)c4c(c23)CCC4)c(C)o1	none
CCOC(=O)C(C)Oc1cc(C)cc2oc(=O)c3c(c12)CCCC3 (stereo not drawn)	Fluor 339 460 2.1 (not shown: Spn DPM-DC inh)
CCCNC(=O)c1c(N)n(CC2CCCO2)c2nc3ccccc3nc12 (stereo not drawn)	Fluor 339 460 3.9 (not shown: Spn DPM-DC inh)
Cn1c(C(=O)N2CCC3(CC2)OCCO3)cc2c(=O)n(C)c3ccccc3c21	none
CCN(CC)CCN=C(C)c1c(O)n(-c2ccccc2OC)c(=O)[nH]c1=O	none
COc1ccccc1N1CCN(Cc2cccc(OC)c2O)CC1	none
Cc1cc(OCc2nn[nH]n2)c2c3c(c(=O)oc2c1)CCC3	Fluor 339 460 3.9 (not shown: Spn DPM-DC inh)
COC(=O)C(C)Oc1cc(C)cc2oc(=O)c3c(c12)CCC3 (stereo not drawn)	Fluor 339 460 3.8 (not shown: Spn DPM-DC inh)
COc1cc2[nH]c(=O)n(-c3cccc(Cl)c3)c(=O)c2cc1OC	none
CC(C)CCn1c(N)c(C(=O)OCC2CCCO2)c2nc3ccccc3nc21 (stereo not drawn)	Fluor 339 460 4 (not shown: Spn DPM-DC inh)
Cc1nc2cc(-c3cccc(F)c3)nn2c(C)c1CCC(=O)N1CCC2(CC1)OCCO2	Fluor 339 460 2.3
Cc1nc2c(-c3ccccc3)c(C)nn2c(C)c1CCC(=O)N1CCC2(CC1)OCCO2	none
CN1CCN(C(=O)COc2ccc3ccccc3c2Br)CC1	none
CCOc1ccc(-c2cc(C(=O)N3CCC4(CC3)OCCO4)c3ccccc3n2)cc1	Fluor 339 460 5.2 (not shown: Spn DPM-DC inh)
COc1ccc(C2C(C(=O)N3CCC4(CC3)OCCO4)CC(=O)N2c2ccc(OC)cc2)cc1 (stereo not drawn)	none

Compound activity: PubChem, SRMLSC
